In the library only some 3.1% were active in any assay of this set; here they are far more common.
esBAF inh: blocks esBAF chromatin remodeling in mouse ES cells; Bmi1-luciferase knock-in reporter, 24 h; 100% = twice the neutral-well signal; reporter increase, % at 12.5 µM; hit rate 2% among 350,000; AID 602393; in the data active means activation above about 40%; inconclusive means no clear call, values can overlap the other calls;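 further: 0% = median of the plate's neutral control wells and 100% = double that signal; a rise in the Bmi1 reporter signal indicates esBAF inhibition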
Wnt act: Wnt/beta-catenin pathway activation; Wnt/beta-catenin reporter cell assay, activator, plate reader; activation, % at 9.35 µM; hit rate 1.2% among 300,000; in the data active means activation above about 30%, passing the limit was not always enough; inconclusive means no clear call, values can overlap the other calls;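 further: 0% = neutral control wells and 100% = positive control wells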
MITF act: MITF TRPM1 promoter activation in melanoma cells. SK-MEL-5 TRPM1-promoter luciferase, 24 h; % of positive control, neutral wells = 0. activation, % at 12.5 µM. hit rate 0.75% among 300,000;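 active means mean activation of at least 80% with every replicate also reaching 80%; inconclusive means mean reaches 80% but some replicate falls short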;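 further: 0% = neutral control wells and 100% = parthenolide positive control wells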
Statin myotox sup: suppressors of simvastatin-induced myotoxicity in C2C12 myotubes; ATP luminescence, 48 h; scaled: DMSO 0, geranylgeraniol control 100; AID 602340; hit rate 0.78% among 330,000; rescue of ATP level, % at 7.49 µM;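 active means mean ATP rescue above about 67%, or every replicate alone reaching that limit, limit read from the data, passing the limit was not always enough; inconclusive means no clear call, values can overlap the other calls; inactive means mean under the limit and some replicate under it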;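 further: myotubes were challenged with 10 µM simvastatin during compound exposure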
Rtt109 HAT inh: inhibitors of Candida albicans Rtt109/Vps75 histone acetyltransferase; Q5AAJ8; purified Rtt109/Vps75, ThioGlo CoA-SH fluorescence, 4 h; inhibition, % at 34.9 µM; hit rate 0.16% among 330,000; AID 540336;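 active means inhibition of at least 50% in every replicate; inconclusive means best replicate reaches 50% inhibition but some replicates fall short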
Target sequence (Q5AAJ8 whole entry, looked up): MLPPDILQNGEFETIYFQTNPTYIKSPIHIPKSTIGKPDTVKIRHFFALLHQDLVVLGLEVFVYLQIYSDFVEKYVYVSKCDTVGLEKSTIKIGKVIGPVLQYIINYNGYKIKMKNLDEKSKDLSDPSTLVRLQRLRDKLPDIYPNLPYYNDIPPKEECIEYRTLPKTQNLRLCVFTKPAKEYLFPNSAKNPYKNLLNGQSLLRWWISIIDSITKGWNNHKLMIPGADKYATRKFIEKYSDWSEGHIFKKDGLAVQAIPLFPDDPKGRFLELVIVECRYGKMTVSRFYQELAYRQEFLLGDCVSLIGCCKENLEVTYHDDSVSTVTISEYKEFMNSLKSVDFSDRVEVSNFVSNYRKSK
* hit, by the source's call.

How did O=C(COC(=O)c1cccnc1Cl)c1ccccc1 do in these assays?
esBAF inh: 44*; Wnt act: 1; MITF act: 52; Statin myotox sup: 27; Rtt109 HAT inh: 0

What do the screens show for `O=[N+]([O-])c1ccc(Nc2nccc(Cl)n2)cc1`?
Wnt act: 55*

Results for O=C(Cc1ccccn1)NCC[C@H]1CC[C@H](NC(=O)Nc2ccccc2)[C@@H](CO)O1 ?
esBAF inh: 0; Statin myotox sup: -1

Results for N/C(=N\OC(=O)COc1ccccc1)c1ccncc1 ?
Wnt act: 3; MITF act: 40; Rtt109 HAT inh: -1

What do the screens show for `COc1ccc(-c2cnc3c(c2)C(=O)N([C@@H](C)CO)C[C@@H](C)[C@H](CN(C)C(=O)C2CC2)O3)cc1`?
esBAF inh: -9; Statin myotox sup: -2

What do the screens show for `Cc1cccc(C(=O)NC2CCCCCCC2)c1`?
esBAF inh: 65*; Wnt act: 15; MITF act: 73; Statin myotox sup: 4; Rtt109 HAT inh: -3

What do the screens show for `CCOC(=O)Cc1csc(NC(=O)CC(C)(C)C)n1`?
esBAF inh: 28; Wnt act: 0; MITF act: 34; Statin myotox sup: 110*; Rtt109 HAT inh: -2

What do the screens show for `COC(=O)C[C@H]1C=C[C@@H](NC(=O)C2CC2)[C@@H](CO)O1`?
Wnt act: 45*

Results for OC1CCCCC1Sc1nc2ccccc2s1 (stereo not given) ?
esBAF inh: 53*; Wnt act: 28; MITF act: 55; Statin myotox sup: 2; Rtt109 HAT inh: 6

What do the screens show for `CS(=O)(=O)c1ncc(Cl)c(C(=O)Nc2ccc(N3CCOCC3)cc2)n1`?
MITF act: -90; Rtt109 HAT inh: 110*

Results for CC(C)CC#Cc1ccc2c(c1)O[C@H](CN(C)S(C)(=O)=O)[C@@H](C)CN([C@@H](C)CO)S2(=O)=O ?
esBAF inh: 6; Statin myotox sup: -14

What do the screens show for `Cc1cc(C)c2c(=O)n(CC(=O)Nc3cccc(Cl)c3C)sc2n1`?
Wnt act: -1; MITF act: -4; Rtt109 HAT inh: 150*

How did C[C@H](CO)N1C[C@H](C)[C@H](CN(C)Cc2ccc(-c3ccccc3)cc2)Oc2c(NC(=O)C3CCCCC3)cccc2C1=O do in these assays?
esBAF inh: -2

Results for O=C(Nc1cccn2ncnc12)c1ccc(Cl)cc1 ?
esBAF inh: 15; Wnt act: 6; MITF act: 29; Statin myotox sup: -3; Rtt109 HAT inh: -1

Results for Cc1nn2cc(-c3ccc(Cl)cc3)cnc2c1Cl ?
esBAF inh: 72*; Wnt act: 32*; MITF act: 126*; Statin myotox sup: -10; Rtt109 HAT inh: 30

What do the screens show for `O=C(Nc1ccccn1)c1sc2cc([N+](=O)[O-])ccc2c1Cl`?
esBAF inh: 42*; Wnt act: 13; Statin myotox sup: 10; Rtt109 HAT inh: 2

How did O=C(CCCCCn1c(=S)[nH]c2ccc(N3CCOCC3)cc2c1=O)NC1CCN(Cc2ccccc2)CC1 do in these assays?
esBAF inh: 1; Wnt act: -4; MITF act: 2; Statin myotox sup: -9; Rtt109 HAT inh: 2

How did CS(=O)(=O)c1ncc(Cl)c(C(=O)Nc2ccc(OC(F)F)cc2)n1 do in these assays?
esBAF inh: -35; Statin myotox sup: 117*; Rtt109 HAT inh: 0

Results for CNC[C@@H]1OCCCC[C@@H](C)Oc2ccc(NS(=O)(=O)c3ccc(OC)cc3)cc2C(=O)N([C@H](C)CO)C[C@H]1C ?
esBAF inh: 10; Statin myotox sup: -8

What do the screens show for `CCCNC(=O)N1C[C@@H](O)COC[C@H]2O[C@H](CC(=O)N3CCCCC3)CC[C@@H]21`?
esBAF inh: -1; Statin myotox sup: 16

Results for COc1ccc(/C(N)=N/OC(=O)C2CCCCC2)cc1 ?
esBAF inh: 61*; Wnt act: 40*; MITF act: 47; Statin myotox sup: -8; Rtt109 HAT inh: -2

How did O=C(N[C@@H]1CC[C@H](CCNS(=O)(=O)c2cccc(Cl)c2)O[C@H]1CO)c1ccccc1 do in these assays?
esBAF inh: 2; Statin myotox sup: 5

How did Cc1c(C(=O)N(CCO)Cc2ccccc2)oc2c(F)cccc12 do in these assays?
esBAF inh: 59*; Wnt act: 4; Statin myotox sup: 34; Rtt109 HAT inh: -1

Results for O=C(NC(=S)Nc1cccc([N+](=O)[O-])c1)c1ccccc1 ?
Wnt act: 32*; Rtt109 HAT inh: -16

Results for O=[N+]([O-])c1ccc2nc(-c3ccccc3)n(OCc3ccc(Cl)cc3)c2c1 ?
esBAF inh: 62*; Statin myotox sup: -14; Rtt109 HAT inh: -5

How did C[C@H]1CN([C@@H](C)CO)S(=O)(=O)c2ccc(-c3ccncc3)cc2O[C@@H]1CN(C)Cc1ccncc1 do in these assays?
esBAF inh: -9; Statin myotox sup: -71

Results for COc1cccc(/C=N/NC(=O)c2ccoc2C)c1 ?
Wnt act: 40*; Rtt109 HAT inh: 1

Results for CC(C)CNS(=O)(=O)c1cc(C(=O)OCC(=O)N(C)C2CCS(=O)(=O)C2)c(Cl)cc1Cl (stereo not given) ?
esBAF inh: -9; Wnt act: 53*; MITF act: -1; Statin myotox sup: 15; Rtt109 HAT inh: 3

What do the screens show for `O=C(NC(=S)Nc1cccc([N+](=O)[O-])c1)c1ccco1`?
esBAF inh: 49*; Wnt act: 14; MITF act: 21; Statin myotox sup: -18; Rtt109 HAT inh: 1

What do the screens show for `Cc1ccc2c(Cl)c(C(=O)NCCc3ccccc3)sc2c1`?
MITF act: 106*; Rtt109 HAT inh: -4

How did Nc1nc(N)nc(-c2ccc(Cl)c(Cl)c2)n1 do in these assays?
esBAF inh: 32; Wnt act: 38*; MITF act: 71; Statin myotox sup: -8; Rtt109 HAT inh: 0

What do the screens show for `CCOC(=O)c1ccc(NC(=O)N(CC)CC)cc1`?
esBAF inh: -29; Wnt act: 49*; MITF act: 39; Statin myotox sup: -10; Rtt109 HAT inh: 7

What do the screens show for `COCc1c(C(=O)OCC(=O)N2c3ccccc3CC2C)oc2ccccc12` (stereo not given)?
esBAF inh: -1; Wnt act: -2; Statin myotox sup: 4; Rtt109 HAT inh: 2

Results for C[C@H]1CN([C@@H](C)CO)C(=O)c2cc(NC(=O)Nc3ccc(C(F)(F)F)cc3)ccc2O[C@@H]1CN(C)Cc1ccc(C(=O)Nc2ccccc2N)cc1 ?
esBAF inh: -10; Statin myotox sup: 56

Results for Cc1ccccc1S(=O)(=O)NCC[C@H]1CC[C@@H](NC(=O)Nc2cccc(Cl)c2)[C@H](CO)O1 ?
esBAF inh: 10; Statin myotox sup: -12

From PubChem
